Screening results (PubChem BioAssay)
PLK1 PBD block = qHTS for Inhibitors of PLK1-PDB (polo-like kinase 1 - polo-box domain): Primary Screen; Plk1 PBD binding of FITC phosphopeptide, fluorescence polarization; Potency, µM, without a hit: max response, negative = inhibition, usual class: inhibitors; AID 720504, 2013; Serine/threonine-protein kinase PLK1 (Homo sapiens), P53350; hit rate 2.8% among 360,000; note: potency is the fitted concentration of half-maximal effect; series mostly up to about 57 µM; % is set by controls: 0 for no effect and ±100 for the full control effect; nearly all actives have a fitted effect of over 65% in size
JMJD2A Tudor inh = qHTS Assay for Inhibitors of JMJD2A-Tudor Domain | Potency, µM (doses to about 114 µM), for the others: at the top dose activity change, negative = inhibition, usual class: inhibitors | AlphaScreen JMJD2A-Tudor / H3K4me3 peptide binding | Lysine-specific demethylase 4A (Homo sapiens), O75164 | hit rate 4.4% among 390,000; note: potency is the fitted concentration of half-maximal effect; % is set by controls: 0 for no effect and ±100 for the full control effect; nearly all actives have a fitted effect of over 50% in size
GCN5L2 inh = qHTS Assay for Inhibitors of GCN5L2. hit rate 0.21% among 390,000. Potency, µM (titrated, usually from 58.9 µM), inactives show top-dose activity change, negative = inhibition, most hits filed as inhibitors. GCN5L2 HAT assay, ThioGlo1 CoA-SH fluorescence; note: potency is the fitted concentration of half-maximal effect; % is set by controls: 0 for no effect and ±100 for the full control effect
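Enzyme at 20nM final was mixed with library compounds for 15 min at room temperature. Peptide H3(1-25) at 75uM, acetyl-CoA at 70uM and ThioGlo1 at 50uM were then added. Plates were read immediately and after 20 min (Ex340nm/Em540nm).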
PI5P4Ka inh = qHTS for Inhibitors of phosphatidylinositol 5-phosphate 4-kinase (PI5P4K); max response, %; PI5P4Kalpha enzyme, ADP-Glo luminescence, 60 min; stronger effect = lower value; AID 652105, 2013; hit rate 1.2% among 330,000; active = max response of -50% or lower; inconclusive = between -30% and -50%; inactive = -30% or higher; note: value at the top dose of about 77 µM; % is set by controls: 0 for no effect and ±100 for the full control effect
Target sequence (P48426 whole entry, looked up): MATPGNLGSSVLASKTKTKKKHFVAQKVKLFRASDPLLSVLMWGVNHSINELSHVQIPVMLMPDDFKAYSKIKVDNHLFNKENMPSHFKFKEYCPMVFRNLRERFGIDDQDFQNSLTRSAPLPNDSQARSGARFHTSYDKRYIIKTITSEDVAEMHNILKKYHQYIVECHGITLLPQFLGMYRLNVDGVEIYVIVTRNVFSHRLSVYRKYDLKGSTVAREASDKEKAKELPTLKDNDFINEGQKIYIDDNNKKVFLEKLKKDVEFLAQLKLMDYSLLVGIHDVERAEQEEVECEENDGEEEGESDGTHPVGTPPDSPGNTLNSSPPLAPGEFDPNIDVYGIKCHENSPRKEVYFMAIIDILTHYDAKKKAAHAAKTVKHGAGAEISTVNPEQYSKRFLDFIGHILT
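ADP-Glo luminescence end-point read after a 60 min room-temperature kinase reaction of PI5P4Kalpha plus substrate, initiated with ATP at 5 microM final. Buffer: 0.038 M HEPES pH 7.4, EGTA, 0.1% CHAPS, 5% DMSO.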
BAZ2B block = qHTS Assay for Inhibitors of BAZ2B; Bromodomain adjacent to zinc finger domain protein 2B (Homo sapiens), Q9UIF8; AlphaScreen BAZ2B-H3K14Ac peptide displacement; Potency, µM (series often up to 114 µM), inactives show at the top dose activity change, negative = inhibition, hits mostly inhibitors; hit rate 4.4% among 360,000; AID 504333, 2011; note: potency is the fitted concentration of half-maximal effect; % is set by controls: 0 for no effect and ±100 for the full control effect; nearly all actives have a fitted effect of over 60% in size
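AlphaScreen luminescence quantifies BAZ2B engagement of H3K14Ac peptide; the protein and biotinylated peptide are both at 50 nM final, buffer PBS pH 7.4 with 0.01% Tween-20, all steps at room temperature.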
HP1b binding inh = HTS for Inhibitors of HP1-beta Chromodomain Interactions with Methylated Histone Tails | hit rate 0.56% among 390,000 | AlphaScreen HP1-beta / biotin-H3K9me3 peptide binding | Potency, µM (doses to about 114 µM), for inactives: at the highest dose activity change, negative = inhibition, usual class: inhibitors | Chromobox protein homolog 1 (Homo sapiens), P83916; note: potency is the fitted concentration of half-maximal effect; nearly all actives have a fitted effect of over 70% in size
Target sequence (P83916 whole entry, looked up): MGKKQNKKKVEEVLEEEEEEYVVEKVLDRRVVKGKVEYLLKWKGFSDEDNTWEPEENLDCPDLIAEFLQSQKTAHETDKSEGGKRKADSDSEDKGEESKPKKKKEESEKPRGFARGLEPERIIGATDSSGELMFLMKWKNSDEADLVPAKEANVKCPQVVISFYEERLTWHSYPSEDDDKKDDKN
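Compound inhibition of the preformed complex between 50 nM HP1-beta and 50 nM biotinylated H3K9me3 peptide was read by AlphaScreen. Buffer was PBS pH 7.4 with 0.01% Tween-20. Incubations ran 30 min at room temperature, with 10 ug/mL donor/acceptor beads.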
* marks the source's active call; other numbers are inactive results; ? = inconclusive; nt = no result given; ! = a repeat was not active; [ ] = dose if it differs, or a comment. Most compounds without a hit are left out; they make up all but 7% or so of the library. Unless noted, calls come from the whole dose curve; as a rule, active = well fitted curve in the direction sought with a large enough effect; inconclusive = small, poorly fitted or top-dose-only effect, or another doubt; inactive = no such curve, though single readings can be large; an effect the other way counts as inactive or inconclusive.

SMILES | PLK1 PBD block | JMJD2A Tudor inh | GCN5L2 inh | PI5P4Ka inh | BAZ2B block | HP1b binding inh
CCc1ccccc1NC(=O)c1ccc2c(O)c(S(=O)(=O)c3ccccc3)c(=O)[nH]c2c1 | nt | 79.4µM* | -11.7% | nt | ? | 6.3%
COc1cc(CNCCNC(=O)c2nonc2N)ccc1OCc1ccc(Cl)nc1 | 29.9µM* | ? | -3.1% | -29.1 | -9.7% | 9.1%
CCN(CC)c1ccc(NC(=S)NC(=O)c2cccs2)cc1 | -7.8% | 17.8µM* | -15.7% | 1.9 | 10µM* | ?
Cc1ccc(NC(=O)CN2C(=O)N/C(=C/c3cc(C)n(-c4ccc(C(=O)O)cc4)c3C)C2=O)cc1 | -28.7% | 79.4µM* | ? | -53.3* | 39.8µM* | -18.0%
COc1ccc(C2=Nc3ccccc3N(C(=O)c3ccc(C)cc3)C2C(=O)NCc2ccccc2)cc1 (configuration not stated) | 3.6% | nt | nt | 4.6 | nt | nt
N#C/C(=C\c1c(Cl)cccc1Cl)c1nc2ccccc2[nH]1 | -10.5% | -24.7% | -3.0% | -3.9 | -7.9% | 22.5%
Cc1nc2ccc(C(=O)N(C)Cc3ccccc3)cn2c1N(C)C(=O)CCc1ccccc1 | -8.5% | nt | nt | -2.2 | nt | nt
COc1ccc(NC2=Nc3cccc4cccc2c34)cc1 | 16.8% | 44.7µM* | -0.6% | 6.8 | 35.5µM* | ?
Nc1ccc(Oc2ccc(Br)cc2)cc1 | -17.3% | ? | 3.5% | 0.9 | 39.8µM* | ?
COc1ccc(-c2onc(C)c2C)cc1S(=O)(=O)NCc1ccc(Br)cc1 | nt | -13.3% | -15.1% | nt | -15.9% | 12.0%
CCCCn1c(=O)c2oc3ccccc3c2n(Cc2ccc(OC)cc2)c1=O | nt | 3.3% | -5.8% | nt | -26.4% | 41.0%
CCCCN(C)C(=O)c1nc2ccccn2c1CN1CCC[C@H]1C(=O)OC | ? | 39.8µM* | 4.4% | ? | -13.9% | -8.5%
O=C(O)CCn1c(-c2ccccn2)nc2ccccc21 | 3.9% | 22.4µM* | 0.2% | 0.6 | -6.5% | -15.6%
C[C@H](NC(=O)C1CC(=O)N(c2ccc(F)cc2)C1)C(=O)N1CCCCC1 (some centres not stated) | 23.8µM* | ? | -2.4% | -6.9 | 2.5% | 17.6%
O=C(Cn1cnc([N+](=O)[O-])n1)N/N=C/c1ccc(O)cc1O | -8.5% | 63.1µM* | -4.7% | -5.2 | 28.2µM* | 33.9%
Cc1ccc(-n2c(C)nc3oc4ccccc4c(=O)c3c2=O)cc1 | -27.9% | 50.1µM* | -23.3% | nt | 44.7µM* | -25.3%
CN(C)c1ccc(C=Cc2ccnc3c(O)cccc23)cc1 | 14.7% | nt | nt | 0.3 | nt | nt
Cc1ccc(NC(=O)c2sc3ccccc3c2Cl)cc1 | nt | -2.0% | -6.0% | nt | 0.5% | 27.9%
c1ccc(CNCCNCc2ccccc2)cc1 | nt | nt | 3.5% | nt | nt | nt
COc1cccc(CNC2CCCCCCC2)c1OC | -3.6% | 35.5µM* | -14.4% | 3.0 | ? | -29.5%
CCOc1cc(/C=C2\C(=O)ON=C2c2ccccc2)ccc1OC | 2.12µM* | -13.7% | -0.8% | -62.5* | -29.3% | 19.3%
CCOc1ccc(-n2nnnc2SCC(=O)NNC(=O)c2ccco2)cc1 | 11.9µM* | 22.4µM* | -10.8% | ? | -0.3% | -6.7%
O=C(O)/C(=C\c1ccc2ccccc2c1)c1cccc2ccccc12 | 21.2µM* | -18.9% | nt | 3.1 | nt | 28.1%
OCCNc1ncnc2c1ncn2[C@H]1CN(Cc2ccncc2)C[C@@H](CO)O1 | -6.7% | nt | nt | 1.1 | nt | nt
C=CCNc1nc(-c2ccccn2)nnc1-c1ccccc1 | -3.1% | 35.5µM* | -4.0% | -6.5 | 0.891µM* | 46.2%
SMILES | PLK1 PBD block | JMJD2A Tudor inh | GCN5L2 inh | PI5P4Ka inh | BAZ2B block | HP1b binding inh
CC(C)C(=O)O/N=C(\N)c1ccccn1 | -6.4% | -2.8% | 0.6% | -3.9 | 3.9% | 16.9%
CCOC(=O)C1=CN(Cc2cccc(-c3ccc4c(c3)OCO4)c2)S(=O)(=O)N(C)C1C (configuration not stated) | -8.8% | -10.3% | -6.0% | 6.8 | nt | 28.0%
CCC(=O)N1CCc2cc(Br)cc(S(=O)(=O)CCC(=O)NCc3ccc(C)cc3)c21 | nt | -13.7% | 2.9% | nt | 0.0% | 19.5%
CCCCCNC(=O)C1CCC(Cn2c(=O)c3sccc3n(CC)c2=O)CC1 (configuration not stated) | nt | 3.3% | -13.0% | nt | -1.8% | 40.2%
CCc1ccc2nc(N(CCCN(C)C)C(=O)c3ccc(S(=O)(=O)N4CCCc5ccccc54)cc3)sc2c1 | -2.8% | 44.7µM* | -4.3% | 0.3 | ? | ?
CCOC(=O)c1ccc(NS(=O)(=O)c2ccc3c(c2)n(C)c(=O)n3C)cc1 | -10.0% | -0.7% | -22.9% | 3.9 | 79.4µM*! | 15.2%
CN1CCc2nc(SCC(=O)Nc3ccc(OC(F)(F)F)cc3)c(C#N)c(-c3cccs3)c2C1 | ? | ? | -15.0% | -19.8 | -4.1% | -35.7%
CN(C)c1ccc(S(=O)(=O)c2ccc(Cl)cc2)cc1 | -7.1% | 2.1% | -2.9% | 0.3 | -3.1% | 33.8%
COc1cc(O)c(C(CC(=O)N2CCCCC2)c2ccc(N(C)C)cc2)c(OC)c1 (configuration not stated) | 0.1% | 50.1µM* | -8.0% | 8.8 | ? | -38.0%
O=C(Cc1cccc(NC(=O)C2CCCN(C(=O)C3CCCCC3)C2)c1)Nc1ccc(C(=O)N2CCOCC2)cc1 (configuration not stated) | -9.3% | -19.6% | nt | -0.7 | nt | 28.2%
CCOc1cc(/C=C(\C#N)C(N)=O)cc(CSc2ccccc2)c1O | nt | nt | 34.2% | nt | nt | nt
O=C(NCc1ccc2c(c1)OCO2)c1ccc(Br)cc1 | -14.5% | 1.0% | -9.7% | 0.9 | 5.6% | 36.3%
NC(=O)NCCCC(NC(=O)c1ccc(C#CC2(O)CCCCC2)cc1)C(=O)O (configuration not stated) | -4.7% | 0.8%[11.4 µM] | -7.1% | -4.6 | -28.9% | 37.8%
CCCCOc1ccc(OCCNC(=O)c2ccco2)cc1 | 1.0% | -11.0% | -6.3% | -5.4 | 11.0% | 17.5%
COc1ccc2c(=O)c3c(=O)n(Cc4ccco4)c(-c4ccc(C)cc4)nc3oc2c1 | -8.7% | 89.1µM* | -19.2% | ? | ? | 9.2%
CN(C)c1ccc(-c2cc(NCc3ccccc3)ncn2)cc1 | nt | nt | -15.1% | nt | nt | nt
Cc1oc2c(C)c3oc(=O)c(CCC(=O)O)c(C)c3cc2c1-c1ccccc1 | 26.7µM* | -27.8% | -10.5% | 0.3 | ? | 3.3%
